ERa coact inh – blocks coactivator binding to human estrogen receptor alpha | P03372 | TR-FRET ER-alpha LBD / SRC-1 peptide, estradiol-bound | actives 1.7% (n = 86,000) | inhibition, % at 25.6 µM; in the data active means inhibition above about 50%;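 further: 0% = receptor plus peptide control and 100% = peptide only without receptor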
ERb SRC1 inh – ER-beta (human) coactivator binding inhibition | inhibition, % at 25.6 µM | actives 1.3% (n = 86,000) | Q92731 | TR-FRET ER-beta LBD / SRC1-Cy5 peptide binding; receptor agonist-loaded with 1 µM estradiol;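 active means compounds whose percent inhibition of the receptor-coactivator binding signal exceeds about 50% in the single-dose screen, limit read from the data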;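 further: 0% = receptor plus peptide wells without compound and 100% = peptide-only wells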
ERa coact pot – ER-alpha (human) coactivator binding potentiation; coactivator binding (% of control), % at 25.6 µM; P03372; TR-FRET ERalpha-LBD/SRC-Cy5 coactivator binding, 2 h; 100 = basal binding, no effect; actives 1.3% (n = 86,000); AID 639; in the data active means activity above about 200%;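 further: binding measured in presence of low estradiol as agonist stimulus; 0% = peptide alone without receptor and 100% = receptor with peptide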
HePTP inh – blocks human HePTP tyrosine phosphatase | recombinant HePTP phosphatase activity, OD absorbance | inhibition, % at 20 µM | actives 0.64% (n = 110,000); in the data active means inhibition above about 50%;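 further: plate controls were vehicle for no effect and reference inhibitor for full effect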
Candida biofilm – kills Candida albicans biofilms | AID 834 | C. albicans biofilm + clotrimazole, Alamar Blue | actives 0.14% (n = 85,000) | inhibition, % at 6 µM;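 active means inhibition above 20%; inactive means inhibition below 20%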;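 further: preformed 24 hr biofilms exposed to compound for 48 hr; 0% = biofilm without compound and 100% = blank killed by clotrimazole plus chlorhexidine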
Smad3 FoxH1 inh – inhibitors of human Smad3 transcription factor binding. P84022. AID 630. actives 0.29% (n = 88,000). TR-FRET Smad3/Dy647-FoxH1 peptide binding, europium anti-His. inhibition, % at 25 µM;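 active means compounds that reduce the energy-transfer binding signal between the protein and its labelled peptide by more than half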;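 further: 0% = Smad3 plus labelled peptide maximal FRET and 100% = peptide-only background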
Target sequence (P84022 whole entry, looked up): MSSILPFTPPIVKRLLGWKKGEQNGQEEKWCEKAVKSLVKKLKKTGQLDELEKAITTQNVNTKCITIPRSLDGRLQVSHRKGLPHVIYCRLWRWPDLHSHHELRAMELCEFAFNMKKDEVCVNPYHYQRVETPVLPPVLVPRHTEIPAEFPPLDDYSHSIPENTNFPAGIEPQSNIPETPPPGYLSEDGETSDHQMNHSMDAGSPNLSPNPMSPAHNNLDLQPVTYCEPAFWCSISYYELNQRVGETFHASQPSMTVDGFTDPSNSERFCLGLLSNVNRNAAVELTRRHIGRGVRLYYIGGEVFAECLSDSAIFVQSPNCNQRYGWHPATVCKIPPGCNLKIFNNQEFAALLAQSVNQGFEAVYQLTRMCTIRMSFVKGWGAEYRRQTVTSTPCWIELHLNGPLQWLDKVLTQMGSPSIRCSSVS
Starred values were filed as active, the others as inactive; . = not tested or not shown; [ ] = another dose, or the depositor's remark. Compounds with a hit are over-represented: about 2.9% of the library has one in this group of screens.

SMILES	ERa coact inh	ERb SRC1 inh	ERa coact pot	HePTP inh	Candida biofilm	Smad3 FoxH1 inh
CC(NC(=O)c1noc2c1CCCC2)c1ccccc1 (stereo not drawn)	-2	-11	122	13	3	-3
Cc1ccc(-c2nc3ccccc3n3nnnc23)cc1	-23	-2	98	6	-2	2
COC(=O)Cn1c(CCC(=O)O)ccc1-c1ccccc1	-7	-2	97	0	31*	2
N/C(=N\OC(=O)c1ccc(I)cc1)c1ccccn1	.	.	.	-11	.	.
O=C(Nc1ccc2c(c1)oc1ccccc12)c1cc2ccccc2o1	.	.	.	12	.	.
O=C1c2ccccc2C(=O)N1Cc1nn2c(-c3ccc(Cl)cc3)nnc2s1	46	26	383*[fluorescence artefact?]	6	4	20
CCn1c(SCC(=O)N2CCOCC2)nc2sc3c(c2c1=O)CCCC3	8	0	109	2	1	3
COC(=O)c1ccccc1P(C)(C)=O	.	.	.	-4	.	.
O=C(CN1CCCCC1)N1CCCc2c1c(=O)oc1ccc(OCc3ccccc3)cc21	1	-5	327*[fluorescence artefact?]	.	7	2
CCOc1cccc2cc(C(=O)Nc3cc(C)on3)c(=O)oc12	33	29	468*[fluorescence artefact?]	10	3	-55
CC(=O)Nc1c(O)nc(SCc2ccc([N+](=O)[O-])cc2)[nH]c1=O	.	.	.	7	.	.
COc1ccc(CCNC(=O)c2ccc(I)cc2)cc1	.	.	.	-14	.	.
COC(=O)C1=NN(C(=O)c2ccccc2)C(O)(c2ccc(Cl)cc2)C1 (stereo not drawn)	.	.	.	9	.	.
CNc1nc(Nc2nc(C)cc(C)n2)nc(OCC(F)(F)F)n1	.	.	.	4	.	.
COC(=O)c1ccc2c(=O)n(CCCCCC(=O)NCc3ccccn3)c(=O)[nH]c2c1	-2	-16	129	-5	1	5
O=C(NCc1ccco1)c1nc2nc(-c3cccs3)cc(C(F)(F)F)n2n1	26	22	67	15	3	9
O=C(NCCO)/C(=C\c1ccc(Cl)cc1)NC(=O)c1ccco1	.	.	.	0	.	.
O=C(O)c1cccc(NC2=C(Cl)C(=O)N(c3ccc(Cl)cc3)C2=O)c1	.	.	.	104*	.	.
Cc1ccc2cc3cc(C(=O)NCc4ccc5c(c4)OCO5)oc3nc2c1	51*[fluorescence artefact?]	35	125	3	9	9
Oc1ccc2ccccc2c1/C=N/n1cnnc1	-2	7	123	3	7	9
CC(C)(C)c1ccc(OCC(=O)Nc2ccccc2-c2ccccc2)cc1	.	.	.	-14	.	.
N#Cc1nc(-c2ccc(OCc3ccc(Cl)cc3)cc2)oc1N1CCC(C(N)=O)CC1	61*[fluorescence artefact?]	47	103	10	11	-16
O=C(CSc1nnc(Nc2ccccc2F)s1)NCc1ccco1	81*[fluorescence artefact?]	69*	97	21	4	3
COc1ccc2c(Cl)c(C(=O)NCCCn3ccnc3)sc2c1Cl	12	-5	276*	.	4	-16
CCN1C(=O)/C(=C\c2nc3ccccc3c(=O)n2C)c2ccccc21	.	.	.	0	.	.
SMILES	ERa coact inh	ERb SRC1 inh	ERa coact pot	HePTP inh	Candida biofilm	Smad3 FoxH1 inh
CS(=O)(=O)N(Cc1ccc(C(=O)Nc2ccc3c(c2)OCO3)cc1)c1ccccc1	.	.	.	0	.	.
Cc1ccsc1/C=C(/C#N)c1nc(-c2ccc(Cl)cc2)cs1	.	.	.	5	.	.
COc1ccc(/C=C2/C(=O)NC(=O)N(c3ccc(C(C)C)cc3)C2=O)c(OC)c1	.	.	.	5	.	.
CCOc1ccc(Cc2c(O)nc(SC)n(-c3ccccc3)c2=O)cc1	.	.	.	3	.	.
O=C(Cn1c(=O)oc2ccccc21)Nc1ccc(S(=O)(=O)N2CCCCC2)cc1	63*[fluorescence artefact?]	27	125	-6	9	0
O=C(O)c1ccccc1C(=O)Nc1cc2c(cc1Br)-c1ccccc1C2=O	.	.	.	.	.	101*
Cc1sc2nc(SCC(=O)Nc3c(C)n(C)n(-c4ccccc4)c3=O)n(C)c(=O)c2c1C	70*[fluorescence artefact?]	62*[fluorescence artefact?]	24	30	10	6
COC(=O)C1=C(C)N(CCc2ccc(OC)cc2)C(=O)C1	0	-9	102	-6	6	3
COc1ccccc1-c1nc2s/c(=C\c3cccs3)c(=O)n2n1	67*[fluorescence artefact?]	39	43	4	-2	7
COCCCn1c2nc3ccccc3nc2c2c(=O)n(-c3ccccc3OC)c(C)nc21	12	5	319*	4	0	7
COc1ccc(S(=O)(=O)N2CCCN(CC(=O)Nc3cc(NC(C)=O)ccc3OC)CC2)cc1	-3	-5	113	3	1	12
O=C(Nc1ccc(I)cc1)c1ccc(CN2CCOCC2)cc1	.	.	.	4	.	.
O=C(Nc1nc2c(Cl)cccc2s1)c1ccc(Br)o1	-82	-8	535*[fluorescence artefact?]	9	0	-7
O=C(Nc1ccc2nn(-c3ccccc3)nc2c1)c1ccco1	15	5	142	.	6	6
CCCOc1ccc(N2C(=O)CC(N(CCc3ccc(OC)c(OC)c3)C(C)=O)C2=O)cc1 (stereo not drawn)	.	.	.	10	.	.
CCOC(=O)c1c(-n2c(C)cc(/C=C3\NC(=S)NC3=O)c2C)sc2c1CCCC2	.	.	.	-4	.	.
O=C(O)c1ccc2c(c1)C1C=CCC1C(c1ccc([N+](=O)[O-])cc1)N2 (stereo not drawn)	.	.	.	102*	.	.
O=C(CSc1ncnc2c1oc1ccccc12)Nc1cccc(C(F)(F)F)c1	24	19	188	1	10	6
CCOc1cc(OCC)cc(C(=O)Nc2cccc(NC(=O)c3ccccc3C)c2)c1	.	.	.	-3	.	.
Clc1ccc(-c2nn3c(-c4ccncc4)nnc3s2)c(Cl)c1	11	29	330*	3	0	-8
COc1ccc(-c2cn3c(C)c(C(=O)Nc4cccc(NC(C)=O)c4)sc3n2)cc1	22	21	158	9	8	-2
C/C=C/COC(=O)c1[nH]c2c(c1C)C(=O)CC(c1ccco1)C2 (stereo not drawn)	59*	55*	81	12	7	-3
COc1ccc(NC(C)=O)cc1NC(=O)CN1CCN(S(=O)(=O)c2ccc(C(C)C)cc2)CC1	-4	46	249*[fluorescence artefact?]	7	2	-12
NC(=O)c1ccsc1NC(=O)COC(=O)C1CCCN1C(=O)c1cccs1 (stereo not drawn)	53*[fluorescence artefact?]	68*[fluorescence artefact?]	44	-7	6	2
O=C(CC(c1ccccc1)c1ccccc1)NCC1(c2ccccc2)CCOCC1	.	.	.	-8	.	.
SMILES	ERa coact inh	ERb SRC1 inh	ERa coact pot	HePTP inh	Candida biofilm	Smad3 FoxH1 inh
CS(=O)(=O)N(Cc1ccc(C(=O)Nc2ccc(F)c(Cl)c2)cc1)c1ccccc1	.	.	.	-15	.	.
COc1ccc(OC)c(C2C(C(=O)/C=C/c3ccccc3)=C(O)C(=O)N2CCCCCC(=O)O)c1 (stereo not drawn)	.	.	.	78*	.	.
COC(=O)c1cn(NC(=O)c2cc(OC)c(OC)c(OC)c2)c(=O)c2ccccc12	58*[fluorescence artefact?]	17	92	.	0	4
COCCNCCOc1c(C)cc(Cl)cc1C	.	.	.	2	.	.
O=C(NCc1ccccn1)C1CCC(=O)N1C1CCCCC1 (stereo not drawn)	82*[fluorescence artefact?]	-4	118	.	4	3
Cc1ccc(C(=O)CSC2=C(C#N)C(c3ccco3)CC(=O)N2)c(C)c1 (stereo not drawn)	60*	64*	69	4	8	8

Compound activity deposited in PubChem by several laboratories.
